Source: paper PMC12136788
Changes are numbered by the printed parent chain. The full ranking holds about 24,000 sequences; the median of “enrichment r” is about 0.99, and the highest 2% start at about 3.7. Only a selection was taken, and the highest values are over-represented in it overall.

T1: UNK ZnF1-3 (human, UniProt Q9C0B0 31-174)
T1 sequence: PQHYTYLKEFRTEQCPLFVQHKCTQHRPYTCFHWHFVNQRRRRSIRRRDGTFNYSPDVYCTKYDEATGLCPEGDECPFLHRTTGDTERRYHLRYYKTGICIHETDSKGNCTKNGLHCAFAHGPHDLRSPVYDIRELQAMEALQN

B1: chr17:56552419:56552420:-_ENSMUSG00000013236_ENSMUST00000086828|mus_mus|mus_mus_mus_hu_False|8_68 (ssRNA)
RNA: GGGAGUUCUACAGUCCGACGAUCAAAAAAUACACUAUUUAAAAAAAAUGAAAUGUCACGGGAUACAAAAAAAUAUAGAGUUUUAAAAGAAAGCUGGAUUCUGGUCCCAGCCCAGUGUCCCCAGGCUGAGUGCGGAAGAGGAGCCAACAGAGGAUUGAGCAUCA
B2: chr17:56552419:56552420:-_ENSMUSG00000013236_ENSMUST00000086828|mus_mus|mus_mus_mus_hu_False|68_78 (ssRNA)
RNA: GGGAGUUCUACAGUCCGACGAUCAAAAAAUACACUAUUUAAAAAAAAUGAAAUGUCAGAAAAAGAAAAAAAAUAUAGAGUUUUAAAAGAAAGCUGGAUUCUGGUCCCAGCCCAGUGUCCCCAGGCUGCAGAGCGGGGAGGAGCCAACAGAGGAUUGAGCAUCA
B3: chr17:56552419:56552420:-_ENSMUSG00000013236_ENSMUST00000086828|mus_mus|mus_mus_mus_hu_False|68_98 (ssRNA)
RNA: B2 RNA with U38A, U39A, G58C, A59G, A60G, A61G, A63U, G64A, A65C
B4: chr17:56552419:56552420:-_ENSMUSG00000013236_ENSMUST00000086828|mus_mus|mus_mus_mus_hu_False|38_68 (ssRNA)
RNA: GGGAGUUCUACAGUCCGACGAUCAAAAAAUACACUAUUUAAAAAAAAUGAAAUGUCACGGGAUACAAAAAAAUAUAGAGUUUUAAAAGAAAGCUGGAAAAAAAAUGCAGCCCAGUGUCCCCAGGCUGCAGAGCGGGGAGGAGCCAACAGAGGAUUGAGCAUCA
B5: 22200820_22267049_921_CDS_ENSMUSG00000039197_ENSMUST00000045376|mouse|control|control (ssRNA)
RNA: GGGAGUUCUACAGUCCGACGAUCUUGAGACAGAAAGCCUCCAACAAAUGCAUCUCCAGCUCCAUUGGUGUCAAUGAUCUCUUCCUGGUUUUGAUCCAAGACAGGAAAAGCAGUGACAUCAUUCUCUGCAGCCACUAUGGUGUCCAACAGAGGAUUGAGCAUCA
B6: 33328512_33328632_5828_CDS_ENSG00000198646_ENST00000359003|human|control|control (ssRNA)
RNA: GGGAGUUCUACAGUCCGACGAUCAUCUGCACCAUAUUGUUCUUCCCCUUUCUCAAGAGAGCCUGUAACUUUCUUACAUGCCUUGGUCAACAAAAUUUGGCCAAUUUUGUCCACUUUUCCUUUGCCCUUACUAGACGAGACUGGCAACAGAGGAUUGAGCAUCA
B7: chr12:95365269:95365270:-_ENSG00000184752_ENST00000327772|hu_hu|motif|central (ssRNA)
RNA: GGGAGUUCUACAGUCCGACGAUCUCAUUGUCUUUACUUGUAAGGUGUUGAAGGUGGGAUCCACUCCUGAAUCUUCUUUCGGGUGGUAGAAUAAGGUACAUAUUGUUCUGGGGUGCCAGUCACGUUGAAUUUAUGGUUCGUCCACAACAGAGGAUUGAGCAUCA
B8: chrX:106345308:106345309:+_ENSMUSG00000031246_ENSMUST00000033598|mus_mus|motif|central (ssRNA)
RNA: GGGAGUUCUACAGUCCGACGAUCUUCUCUCAUCCACUUCCGAUUCUCUUCAUUAGCUGCAAUAUCUUUUUCUUCAAAUCCGGUUUUGUUGGCUUCUAAGAAACAAAGCACAUCUUGCUGUUUCUUCUUAAUCGCCGUAGAGCCCAACAGAGGAUUGAGCAUCA
B9: 25284998_25285535_556_3pUTR_ENSMUSG00000054793_ENSMUST00000068023|mouse|control|control (ssRNA)
RNA: GGGAGUUCUACAGUCCGACGAUCCACGCUCCACACCUUGCCGUUCUCCUGGCCGCUGCUCACUCCUUUCAACUCCUUGCGAUCCCGAUACCAGCGCAGGACCGCUGCGGGGCGCGACCGCGGAACCAGGCAGCUGAGUUCCACCAACAGAGGAUUGAGCAUCA
B10: 122215373_122233679_156_5pUTR_ENSG00000114030_ENST00000344337|human|control|control (ssRNA)
RNA: GGGAGUUCUACAGUCCGACGAUCACUUUUCAGGCGAAAGUUCUCUUUUCCUGGGGUGGUCAUGAUUUCAGGCUCAAGGCAACCGAUCCCGGUGCCACCGCUGAAGUUAGCCCCUCGCUCGCCCGCCCGCCGUGCCACUCCCGCCAACAGAGGAUUGAGCAUCA
B11: 36851294_36856410_1128_CDS_ENSMUSG00000022837_ENSMUST00000023535|mouse|control|control (ssRNA)
RNA: GGGAGUUCUACAGUCCGACGAUCAUUUAGCUCCAACAUCAUCUUUGUUCGUUUAGAUCUGAAACUCCUCUGCAAGGCAAUCACAGCAGACGGAAGCUUCUUUAAUCUCUUUCUGGUCUGGAAACCUUUCCAAUAGGCUUGAAUCAACAGAGGAUUGAGCAUCA
B12: chr18:52893488:52893489:-_ENSG00000196628_ENST00000354452|hu_hu|hu_hu_hu_mus_True|48_48 (ssRNA)
RNA: GGGAGUUCUACAGUCCGACGAUCUAUUUAGACCAUUUCCGCGGAGUUAUGGCAUUUACUCAGUGCUGAUAGGUGGAAAAACUACUUGAACAGGGAUUUUUUUUUUCCUUAAUACAUGCCAAGAUUGUGUGGCUGUCAAAACAGCAACAGAGGAUUGAGCAUCA
B13: chr4:142145789:142145790:+_ENSG00000109445_ENST00000262990|hu_hu|FALSE|FALSE (ssRNA)
RNA: GGGAGUUCUACAGUCCGACGAUCACACUGUGCACAAAUUGGUAACUUCUGUACAGAAUUACAAAAGUAGCAAAAUGCUCUAUUCUUCUGCCGCCUCUGACACUUGUCACAUUCCAUUGAGGCAUUACAUGGAUGUUUAGCUAACAACAGAGGAUUGAGCAUCA
B14: chr11:101919151:101919152:-_ENSMUSG00000017314_ENSMUST00000017458|mus_mus|motif|central (ssRNA)
RNA: GGGAGUUCUACAGUCCGACGAUCAAAUGAGAUUCCUAAUAUAAUAAAUAUAUUUCUAGCAUUUGUAAUAAAUAUUCUGUCGGUUCUCCCUCCCUCCCCUUCUCUAGGAUAUGGGCACACAGUGGUUCAGGGACAAGCUUGGGCCAACAGAGGAUUGAGCAUCA
B15: chr17:56552419:56552420:-_ENSMUSG00000013236_ENSMUST00000086828|mus_mus|mus_mus_mus_hu_False|28_68 (ssRNA)
RNA: GGGAGUUCUACAGUCCGACGAUCAAAAAAUACACUAUUUAAAAAAAAUGAAAUGUCACGGGAUACAAAAAAAUAUAGAGUUUUAAAAGAAAGCUGGAUUCUGGUCCUUGCCAAAAGUCCCCAGGCUGCAGAGCGGGGAGGAGCCAACAGAGGAUUGAGCAUCA
B16: chr17:56552419:56552420:-_ENSMUSG00000013236_ENSMUST00000086828|mus_mus|mus_mus_mus_hu_False|1_58 (ssRNA)
RNA: GGGAGUUCUACAGUCCGACGAUCAAAAAAUACACUAUUUAAAAAAAAUGAAAUGUCACGGGAUACAGUUACACUGACACUAUUAAAAGAAAGCUGGAUUCUGGUCCCAGCCCAGUGUCCCCAGGCUGCAGAGCGGGGCAGAGGCAACAGAGGAUUGAGCAUCA
B17: chr17:56552419:56552420:-_ENSMUSG00000013236_ENSMUST00000086828|mus_mus|mus_mus_mus_hu_False|68_88 (ssRNA)
RNA: GGGAGUUCUACAGUCCGACGAUCAAAAAAUACACUAUUUAAAAAAAAAAGAAAAAAACGGGAUACAAAAAAAUAUAGAGUUUUAAAAGAAAGCUGGAUUCUGGUCCCAGCCCAGUGUCCCCAGGCUGCAGAGCGGGGAGGAGCCAACAGAGGAUUGAGCAUCA
B18: chr17:56552419:56552420:-_ENSMUSG00000013236_ENSMUST00000086828|mus_mus|mus_mus_mus_hu_False|1_68 (ssRNA)
RNA: B15 RNA with U107C, U108A, A112C, A114G, A115U, A138C, G139A, C143G
B19: chr17:56552419:56552420:-_ENSMUSG00000013236_ENSMUST00000086828|mus_mus|mus_mus_mus_hu_False|48_68 (ssRNA)
RNA: B15 RNA with G88A, G92A, C93U, U94A, G95A, U107C, U108A, A112C, A114G, A115U
B20: chr7:7679991:7679992:-_ENSG00000106399_ENST00000396682|hu_hu|hu_hu_hu_mus_False|68_68 (ssRNA)
RNA: GGGAGUUCUACAGUCCGACGAUCUGGGAUGAAUCUUUUCCAGCUUCCCCACGAAGCACACGGGCCGGUCGAUGAAUUGUGGUAACAUGCUGGCGUUGACGCGCGCUUUGGGGAGCUGCAUUAUGUCCUCCAUGAUUCUGCCGCCAACAGAGGAUUGAGCAUCA
B21: 76906679_76906799_897_3pUTR_ENSMUSG00000022010_ENSMUST00000022587|mouse|control|control (ssRNA)
RNA: GGGAGUUCUACAGUCCGACGAUCUGGGGAGGGUUGAAAAGGCACAGAGCUCCUCGGGGUCAAUUAAACCAUUCCUCAGACAUCUGCCACGUUGCACAGGGCACAUCCCUGCUCACUCUCUGAUUAACCUUUAAUUCACUCAACCAACAGAGGAUUGAGCAUCA
B22: 129354385_129360783_1558_CDS_ENSG00000056277_ENST00000370978|human|control|control (ssRNA)
RNA: GGGAGUUCUACAGUCCGACGAUCAUGUUCAGCUUUCUCCUUGCUGGUCAAAAAUUGUAGUCUGCAUUUUGGGCAACGAUGAACUCCUUUUUUCUGAUGCUUCAUGUAAUGAUUCAUGUAGGGGGUUGCCAUUUUACUAACUUUCAACAGAGGAUUGAGCAUCA

The binders below were run against T1, UNK ZnF1-3 (assay: nsRBNS (natural sequence RNA bind-n-seq); RBNS binding buffer (assumed for nsRBNS): 25 mM Tris pH 7.5, 150 mM KCl, 3 mM MgCl2, 0.01% Triton X-100, 500 ug/ml BSA, 20 U/ml SUPERase-In, 4 C; UNK is unkempt and MSI1 is Musashi-1; names of the RNAs are library labels; protein concentration not given here; high values mean tight binding).

Row | Binder | binding signal [enrichment R]
1 | B1 | 6.22
2 | B2 | 10.9
3 | B3 | 9.31
4 | B4 | 10.8
5 | B5 | 0.736
6 | B6 | 0.505
7 | B7 | 0.831
8 | B8 | 0.538
9 | B9 | 0.858
10 | B10 | 0.57
11 | B11 | 0.644
12 | B12 | 0.93
13 | B13 | 1.04
14 | B14 | 3.58
15 | B15 | 9.22
16 | B16 | 3.44
17 | B17 | 16.7
18 | B18 | 9.75
19 | B19 | 8.41
20 | B20 | 0.493
21 | B21 | 1.14
22 | B22 | 0.531
